Measured values reported in PubChem BioAssay.
Active and inactive are the calls of the source.

How the values were obtained:
[1] = E. coli DRC41 culture turbidity changes, primary screen, E. coli filamentation inducer project, strain DRC41, OD650, 48 h (AID 1152);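 note: E. coli MC1000 strain DRC41 lacking acrAB efflux pump and sulA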; details: E. coli DRC41 (acrAB sulA), higher = more signal, called active from +8 up or from −8 down
[2] = small-molecule binders of probe aLefty1, primary screen, biochemical, small-molecule microarray, 635/667 nm fluorescence (AID 1153); details: higher = more signal;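 note: score merges spot fluorescence with signal-to-noise ratio from the scanned slide images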
[3] = PSAC antagonists in infected red cells, primary screen, cell-based, P. falciparum Indochina, OD700, 1 h (AID 1154); details: P. falciparum Indochina infected RBC osmotic lysis, higher = more signal, called active from +8 up or from −8 down
[4] = PSAC antagonists in infected red cells, primary screen, cell-based, P. falciparum Indochina, OD700, 2 h (AID 1155);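 note: lysis reports solute entry through the parasite surface anion channel PSAC; channel blockers reduce lysis of infected cells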; details: P. falciparum Indochina infected erythrocytes, osmotic lysis OD700; higher = more signal, called active from +8 up or from −8 down
[5] = osmotic lysis modulators in infected erythrocytes, primary screen, PSAC antagonist project, cell-based, P. falciparum Indochina, OD700, 3 h (AID 1156); details: higher = more signal, called active from +8 up or from −8 down
[6] = PSAC antagonists in infected red cells, primary screen, cell-based, P. falciparum Indochina, OD700, 18 h (AID 1157); details: P. falciparum Indochina infected erythrocytes, osmotic lysis OD700, 18 h; higher = more signal, called active from +8 up or from −8 down
[7] = modulators of S6 phosphorylation in cells, primary screen, cell-based, A549, cytoblot, luminescence, serum-stimulated (AID 1158); details: A549 phospho-S6 cytoblot, 5 h, higher = more signal;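 note: serum-stimulated A549 lung adenocarcinoma cells; signal is phosphorylated S6 detected by cytoblot immunostaining with HRP secondary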
[8] = target: NADPH oxidase 2 (Homo sapiens) (UniProt P04839); test: NOX2-dependent H2O2 signal modulators, primary screen, NOX inhibitor project, cell-based, HEK293-NOX2, PMA-stimulated, Amplex Red fluorescence (AID 1159); details: 45 min, higher = more signal, called active from +8 up or from −8 down; note: test concentration not given here
[9] = target: NADPH oxidase 4 (Homo sapiens) (UniProt Q9NPH5); test: NOX4-dependent H2O2 signal modulators, primary screen, NOX inhibitor project, cell-based, HEK293-NOX4, tetracycline-induced, Amplex Red fluorescence (AID 1160); details: 45 min, higher = more signal, called active from +8 up or from −8 down
[10] = target: NADPH oxidase 5 (Homo sapiens) (UniProt Q96PH1); test: NOX5-dependent H2O2 signal modulators, primary screen, NOX inhibitor project, cell-based, HEK293-NOX5, Amplex Red fluorescence (AID 1161); details: HEK293-NOX5, ionomycin, 45 min, higher = more signal
[11] = A549 cell viability effects, profiling panel, calcein-AM fluorescence, 48 h, basal (AID 1162); details: higher = more signal; note: test concentration not given here
[12] = adipocyte viability effects, profiling panel, cell-based, 3T3-L1 adipocytes, calcein-AM fluorescence, 48 h, basal (AID 1163); details: 3T3-L1 adipocytes viability, higher = more signal; note: test concentration not given here
[13] = HepG2 cell viability effects, profiling panel, calcein-AM fluorescence, 48 h, basal (AID 1164); details: higher = more signal; note: test concentration not given here
[14] = MM1S cell viability effects, profiling panel, calcein-AM fluorescence, 48 h, basal (AID 1165); details: higher = more signal;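 note: viability of MM1S multiple myeloma cells under basal unstimulated conditions; test concentration not given here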
[15] = basal RPMI8226 viability, no added stimulus, profiling panel, cell-based, calcein-AM fluorescence, 48 h, PK04 Diversity Set (AID 1166); details: RPMI8226 myeloma viability, higher = more signal;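 note: cells grown under basal conditions without added stimulus; test concentration not given here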
[16] = basal HepG2 mitochondrial membrane potential changes, profiling panel, cell-based, JC-1 fluorescence, 24 h, 100 nL compound (AID 1167); details: higher = more signal; note: test concentration not given here
[17] = basal 3T3-L1 adipocyte mitochondrial potential changes, profiling panel, cell-based, JC-1 fluorescence, 3T3-L1 adipocytes, 24 h, 100 nL compound (AID 1168); details: JC-1 mitochondrial fluorescence, higher = more signal, called active from +8 up or from −8 down; note: test concentration not given here
[18] = basal RPMI8226 mitochondrial membrane potential changes, profiling panel, cell-based, JC-1 fluorescence, 24 h, 100 nL compound (AID 1169); details: RPMI8226 myeloma, JC-1 mitochondrial potential fluorescence, higher = more signal; note: test concentration not given here
[19] = basal MM1S mitochondrial membrane potential changes, profiling panel, cell-based, JC-1 fluorescence, 24 h, 100 nL compound (AID 1170); details: higher = more signal; note: test concentration not given here
[20] = A549 lung cancer cell viability effects, profiling panel, resazurin fluorescence, 24 h, PK04 Diversity Set (AID 1171); details: higher = more signal, called active from +8 up or from −8 down; note: test concentration not given here

NADPH oxidase 4 (Homo sapiens), sequence (Q9NPH5 whole entry, looked up): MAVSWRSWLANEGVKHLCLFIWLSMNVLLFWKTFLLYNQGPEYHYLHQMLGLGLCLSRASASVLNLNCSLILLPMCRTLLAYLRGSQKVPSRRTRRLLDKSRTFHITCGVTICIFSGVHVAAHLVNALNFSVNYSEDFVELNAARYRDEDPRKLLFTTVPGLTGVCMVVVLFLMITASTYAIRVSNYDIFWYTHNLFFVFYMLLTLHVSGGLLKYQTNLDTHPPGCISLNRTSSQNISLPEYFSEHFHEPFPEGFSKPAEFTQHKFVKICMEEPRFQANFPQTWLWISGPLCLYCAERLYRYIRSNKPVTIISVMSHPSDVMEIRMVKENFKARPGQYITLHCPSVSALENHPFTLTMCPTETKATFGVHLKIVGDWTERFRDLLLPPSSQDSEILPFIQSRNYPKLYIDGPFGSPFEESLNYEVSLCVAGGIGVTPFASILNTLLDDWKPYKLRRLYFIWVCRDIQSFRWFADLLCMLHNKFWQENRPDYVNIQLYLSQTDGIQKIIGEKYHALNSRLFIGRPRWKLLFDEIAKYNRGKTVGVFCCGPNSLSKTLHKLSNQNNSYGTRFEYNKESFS
NADPH oxidase 2 (Homo sapiens), sequence (P04839 whole entry, looked up): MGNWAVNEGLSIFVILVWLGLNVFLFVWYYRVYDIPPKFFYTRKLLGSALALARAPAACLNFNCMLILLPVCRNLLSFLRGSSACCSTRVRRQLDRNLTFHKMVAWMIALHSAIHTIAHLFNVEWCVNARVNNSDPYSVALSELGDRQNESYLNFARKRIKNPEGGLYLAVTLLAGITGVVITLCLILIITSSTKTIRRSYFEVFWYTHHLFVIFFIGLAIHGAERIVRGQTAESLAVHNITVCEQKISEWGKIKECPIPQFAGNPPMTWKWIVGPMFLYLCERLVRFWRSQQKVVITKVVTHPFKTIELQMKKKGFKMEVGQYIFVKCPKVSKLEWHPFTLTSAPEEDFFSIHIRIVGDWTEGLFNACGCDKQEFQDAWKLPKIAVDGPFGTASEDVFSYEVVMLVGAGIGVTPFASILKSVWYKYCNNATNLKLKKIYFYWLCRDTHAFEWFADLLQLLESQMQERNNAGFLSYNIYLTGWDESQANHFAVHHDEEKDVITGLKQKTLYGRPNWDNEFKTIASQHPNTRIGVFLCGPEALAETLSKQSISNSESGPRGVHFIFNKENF
NADPH oxidase 5 (Homo sapiens), sequence (Q96PH1 whole entry, looked up): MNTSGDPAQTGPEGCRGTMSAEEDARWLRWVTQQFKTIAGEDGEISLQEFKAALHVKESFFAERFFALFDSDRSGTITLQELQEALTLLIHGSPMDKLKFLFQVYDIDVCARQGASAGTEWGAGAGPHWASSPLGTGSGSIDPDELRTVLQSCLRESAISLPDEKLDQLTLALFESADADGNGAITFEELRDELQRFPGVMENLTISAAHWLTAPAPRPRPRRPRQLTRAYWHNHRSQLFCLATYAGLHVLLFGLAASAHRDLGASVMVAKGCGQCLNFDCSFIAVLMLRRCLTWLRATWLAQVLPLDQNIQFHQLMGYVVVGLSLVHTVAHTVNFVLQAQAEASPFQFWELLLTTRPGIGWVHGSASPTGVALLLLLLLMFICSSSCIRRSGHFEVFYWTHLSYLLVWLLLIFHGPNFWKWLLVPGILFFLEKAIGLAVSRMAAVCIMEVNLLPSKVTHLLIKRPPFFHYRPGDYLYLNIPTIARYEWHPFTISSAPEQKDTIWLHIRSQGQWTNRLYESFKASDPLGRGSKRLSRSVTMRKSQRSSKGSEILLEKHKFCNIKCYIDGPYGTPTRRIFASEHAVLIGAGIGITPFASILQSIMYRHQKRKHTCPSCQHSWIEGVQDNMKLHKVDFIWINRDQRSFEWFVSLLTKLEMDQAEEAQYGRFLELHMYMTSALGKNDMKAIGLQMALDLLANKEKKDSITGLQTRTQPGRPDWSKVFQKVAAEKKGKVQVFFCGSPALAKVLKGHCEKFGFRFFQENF

| SMILES | z-score [1] | composite z-score [2] | z-score [3] | z-score [4] | z-score [5] | z-score [6] | z-score [7] | z-score [8] | z-score [9] | z-score [10] | z-score [11] | z-score [12] | z-score [13] | z-score [14] | z-score [15] | z-score [16] | z-score [17] | z-score [18] | z-score [19] | z-score [20] |
| --- | --- | --- | --- | --- | --- | --- | --- | --- | --- | --- | --- | --- | --- | --- | --- | --- | --- | --- | --- | --- |
| CN(C)CCCC[C@@H]1NC(=O)[C@H]2C[C@@H](C(=O)NCCCCCCN)[C@@H](c3ccc(O)cc3)N2C1=O | 0.51 (inactive) | 1.5 | 0.453 (inactive) | 0.374 (inactive) | 1.31 (inactive) | 0.0314 (inactive) | -0.24 | 0.277 (inactive) | 0.236 (inactive) | 0.731 | 0.168 | 0.526 | -0.0064 | -0.314 | 0.226 | -0.878 | 0.862 (inactive) | -0.128 | 0.119 | 0.286 (inactive) |
| CCCC[C@H]1OB(O)C[C@H]2C1=C(COC)C[C@H]1C(=O)N(C)C(=O)[C@H]12 | -0.971 (inactive) | -0.196 | 0.431 (inactive) | 0.0082 (inactive) | -1.19 (inactive) | 0.232 (inactive) | -0.18 | -0.251 (inactive) | 0.221 (inactive) | 0.786 | -0.0959 | -0.671 | -0.653 | -1.34 | -0.744 | -1.27 | 0.0166 (inactive) | -0.528 | -0.355 | -0.531 (inactive) |
| C=C[C@H](CO[Si](CC)(CC)CC)N(Cc1ccc(OC(C)=O)c(OC)c1)S(=O)(=O)c1ccc(Br)cc1 | 0.719 (inactive) | 0.698 | -0.0878 (inactive) | -0.231 (inactive) | -0.738 (inactive) | -1.39 (inactive) | 0.674 | -2 (inactive) | -0.928 (inactive) | -1.27 | -0.217 | 0.327 | -4.67 | -3.23 | -4.32 | -1.25 | 1.07 (inactive) | -1.1 | -1.84 | -0.18 (inactive) |
| COC(=O)[C@@]1(CCS(=O)(=O)c2ccccc2)N=C(c2ccc(OCCCO)cc2)O[C@H]1c1ccccc1CN=[N+]=[N-] | -0.146 (inactive) | 0.365 | 19.6 (active) | 3.74 (inactive) | 1.26 (inactive) | 1.33 (inactive) | 0.208 | -0.899 (inactive) | 0.495 (inactive) | -0.807 | -1.33 | -0.688 | -1.12 | -1.92 | -2.59 | -1.13 | 0.877 (inactive) | -1.22 | -1.56 | -2.08 (inactive) |
| C=CCN1C(=O)[C@]2(O[C@H](CCn3cc([C@H](O)c4ccccc4)nn3)[C@@H]([Si](C)(C)c3ccc(OC)cc3)[C@@H]2C)c2ccccc21 | -0.554 (inactive) | -0.0099 | 4.6 (inactive) | 1.02 (inactive) | 0.914 (inactive) | 0.843 (inactive) | 0.256 | 0.952 (inactive) | 0.055 (inactive) | -0.251 | -0.366 | 0.76 | -1.85 | -2.65 | -4.3 | -0.97 | 0.203 (inactive) | -0.953 | -2.26 | -1.75 (inactive) |
| C[N+](C)(C)CCCCNC(=O)[C@@H]1C[C@@H]2C(=O)N[C@@H](Cc3ccccc3)C(=O)N2[C@@H]1c1cccc(OCCO)c1 | 1.04 (inactive) | -0.0094 | 3.16 (inactive) | 0.469 (inactive) | -1.44 (inactive) | 0.13 (inactive) | 1.91 | -0.682 (inactive) | -0.331 (inactive) | 0.856 | 1.49 | -0.764 | 0.215 | 0.367 | 0.0971 | 1.58 | 0.924 (inactive) | 0.219 | -0.493 | -0.337 (inactive) |
| COCCOC(=O)N1C(=O)[C@@]2(c3cc(C#Cc4ccc(OC)cc4)ccc31)[C@H](c1ccc(OCCO)cc1)N1[C@H](c3ccccc3)[C@H](c3ccccc3)OC(=O)[C@H]1[C@@H]2C(=O)N1CCN(c2ncccn2)CC1 | -0.0791 (inactive) | 0.042 | 5.07 (inactive) | 2.39 (inactive) | 0.738 (inactive) | 1.17 (inactive) | -0.451 | 0.938 (inactive) | -1.34 (inactive) | 0.656 | -0.76 | 0.901 | -0.169 | -0.624 | -0.412 | 0.548 | 2.18 (inactive) | -0.351 | -0.857 | -0.0439 (inactive) |
| COc1ccc(CCNC(=O)[C@@]2(Sc3ccc(C)cc3)CC(=O)N(C3Cc4ccccc4C3)[C@@H]2c2ccc(CO)cc2I)cc1 | 0.657 (inactive) | 0.627 | 10.7 (active) | 1.95 (inactive) | 0.497 (inactive) | 0.768 (inactive) | -0.123 | 1.51 (inactive) | -1.66 (inactive) | 1.9 | 2.04 | 0.129 | 0.082 | -2.56 | -1.99 | 0.26 | -0.279 (inactive) | -0.597 | -0.565 | 0.86 (inactive) |
